The panel holds about 83,000 compounds, 20% with a hit somewhere; the sample as a whole holds those more often.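 Percent growth is the endpoint: 0 to 100 indicates growth inhibition (40 means 60% inhibition), 0 means no net growth, and negative values indicate cell death.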 Values without a mark were called inactive. Activity calls are given as the source filed them. The calls were made as follows: active = growth percent below 10; inactive = the rest.
Tests used:
Test in all cases: NCI-60 one-dose screen, 48 h (100 = growth as untreated, 0 = no growth, -100 = all killed)
Settings in all cases: 10 µM unless noted
DU-145 prostate = test system: DU-145 prostate
K-562 leukemia = test system: K-562 leukemia
MALME-3M melanoma = test system: MALME-3M melanoma
MDA-MB-231 breast = test system: MDA-MB-231 breast
RXF 393 renal = test system: RXF 393 renal
SF-268 CNS = test system: SF-268 CNS
SF-295 CNS = test system: SF-295 CNS
SF-539 CNS = test system: SF-539 CNS
UACC-257 melanoma = test system: UACC-257 melanoma
M14 melanoma = test system: M14 melanoma
HCT-15 colon = test system: HCT-15 colon
HT29 colon = test system: HT29 colon
SNB-75 CNS = test system: SNB-75 CNS
SNB-19 CNS = test system: SNB-19 CNS
U251 CNS = test system: U251 CNS
PC-3 prostate = test system: PC-3 prostate
SK-MEL-5 melanoma = test system: SK-MEL-5 melanoma
UACC-62 melanoma = test system: UACC-62 melanoma
LOX IMVI melanoma = test system: LOX IMVI melanoma
SK-MEL-28 melanoma = test system: SK-MEL-28 melanoma

Structure (SMILES) | growth (DU-145 prostate) | growth (K-562 leukemia) | growth (MALME-3M melanoma) | growth (MDA-MB-231 breast) | growth (RXF 393 renal) | growth (SF-268 CNS) | growth (SF-295 CNS) [%] | growth (SF-539 CNS) | growth (UACC-257 melanoma) | growth (M14 melanoma) | growth (HCT-15 colon) | growth (HT29 colon) | growth (SNB-75 CNS) [%] | growth (SNB-19 CNS) | growth (U251 CNS) | growth (PC-3 prostate) | growth (SK-MEL-5 melanoma) | growth (UACC-62 melanoma) | growth (LOX IMVI melanoma) | growth (SK-MEL-28 melanoma) [%]
N#Cc1c(NC(=O)NCc2ccccc2)sc2c1CCCCC2 | 3.54% (active) | 12.7% | 44.7% | 10.7% | -3.29% (active) | 41% | 19.9 | -5.27% (active) | 61.6% | 10.9% | 15.2% | 9.68% (active) | 22.8 | 28.2% | 24.8% | 28.7% | 17.6% | 18.9% | 26.4% | 67.4
N#C/C(=C\c1ccc([N+](=O)[O-])s1)c1nc2cc(Br)ccc2s1 | 25.9% | -5.1% (active) | -81.3% (active) | -56.1% (active) | -17.1% (active) | 6.29% (active) | 65.7 | -71% (active) | 5.39% (active) | -81.9% (active) | -52.1% (active) | 21.8% | 12 | 7.78% (active) | -20.5% (active) | -49% (active) | -97.7% (active) | 17% | -54.1% (active) | 12
CCOC(=O)c1cc(C(=O)c2ccc(OC)c(OC)c2)n2c1ccc1ccccc12 | 109% | 86.8% | 93.8% | 66.9% | 95.7% | 81% | 96.9 | 99.9% | 107% | 102% | 84.5% | 103% | 48.5 | 94% | 96.2% | 81.7% | 89.8% | 74.3% | 85.1% | 106
NC(=NCCCOc1ccc(F)cc1)Nc1ccc(Cl)cc1 | 25% | 64.7% | 54.6% | 53.7% | 73.6% | 49.9% | 47.5 | 59.7% | 13.4% | 52.7% | 69.4% | 13.8% | 80.9 | 55.2% | 76.7% | 50.2% | 4.33% (active) | 56.8% | 83.9% | 88.3
Cn1ccc2c1CC1CN(Cc3ccco3)C(=O)C1C2C(=O)O (stereo not given) | 89.2% | 97.4% | 98.5% | 97.1% | 111% | 92.6% | 100 | 96.3% | 97% | 103% | 95.8% | 101% | 74.3 | 98% | 97.3% | 100% | 102% | 95.5% | 94.6% | 101
CC(=O)c1cc2c(N)c(C(=O)Nc3cccc4ccncc34)sc2nc1C | 109% | 82.2% | 101% | 93% | 104% | 98.5% | 85 | 94.1% | 96.2% | 75.8% | 87.1% | 104% | 97.7 | 95.4% | 101% | 80.7% | 64.7% | 69.9% | 102% | 91.1
O=S(=O)(NCCCNc1nccc(-c2c(-c3cccc(F)c3)nc3sccn23)n1)c1cccc(F)c1 | 55.5% | 20.1% | 63.2% | 75.9% | 78.8% | 55.6% | 51.1 | 86.4% | 50.8% | 28.6% | 22.6% | 30.6% | 88.6 | 76.8% | 70% | 27.1% | 13.5% | 6.36% (active) | 39% | 68.3
COc1ccc2[nH]c(O)c(/C=c3/cc4c(c(-c5ccc(F)cc5)n3)=Nc3ccccc3-4)c2c1 | 76.6% | 23.5% | 114% | 32.2% | 81.5% | 79.3% | 86.9 | 89.5% | 113% | 92.3% | 26.7% | -29.8% (active) | 82.6 | 78% | 66.3% | 85% | 72.1% | 90.2% | 68.9% | 93.9
